Data as given in PubChem BioAssay AID624304 (Sanford-Burnham Center for Chemical Genomics, 2012).
The whole screen tested about 360,000 compounds, of which about 1,800 (0.5%) were called active. The list comes from a sample in which actives are over-represented; it also holds similar structures and randomly drawn compounds. Values without a mark were called inactive.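 The calls were made as follows: active = interference check ratio from 0.5 to 1.5 plus GFP to RFP signal ratio inhibition reaching or exceeding a fixed threshold (cut at about 30% in these data, passing the limit was not always enough); inactive = the rest.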

Assay: suppressors of acrylamide-induced Pgst-4::GFP reporter in worms, primary screen, SKN-1 inhibitor project, whole organism, uHTS, GFP/RFP fluorescence ratio, strain VP596 (AID 624304)
Conditions: C. elegans VP596 Pgst-4::GFP/RFP ratio, 24 h, at 21.8 µM, stronger effect = higher value

Row | Structure (SMILES) | inhibition
1 | COc1ccc(NC(=O)C(CC(C)C)NC(=O)C2CCC(C)CC2)cc1 (centres undefined) | -11.6%
2 | COCCn1cnc2c1c(=O)n(Cc1ccc(Br)cc1)c(=O)n2Cc1ccccc1 | 21.1%
3 | CCOC(=O)c1c(C(C#N)C#N)cc(C)nc1C | -3.86%
4 | O=[N+]([O-])c1ccc(N/N=C/c2ccccc2)cc1 | 41.2% (active)
5 | Cc1ccc(-c2nc3ccc(Br)cn3c2Cc2ccccc2C(F)(F)F)cc1 | 35.2% (active)
6 | COC(=O)c1[nH]c2ccc(Br)cc2c1NC(=O)Oc1ccccc1 | 6.84%
7 | Cc1nn(-c2ncc(C(F)(F)F)cc2Cl)c(=O)n1-c1ccccc1 | 35.6% (active)
8 | COCCn1cnc2c1c(=O)n(CC(=O)NN)c(=O)n2Cc1ccccc1 | 5.34%
9 | CCC(=O)Nc1ccc(S(=O)(=O)Nc2c(NC)c3ccccc3oc2=O)cc1 | 9.74%
10 | COc1ccc(-c2c(C(C)=O)c(C)nc3sc4c(=O)n(-c5ccc(C)cc5)nnc4c23)cc1 | 12.1%
11 | CCOC(=O)c1cccc(NC(=O)CN2C(=O)C3CC=CCC3C2=O)c1 (centres undefined) | 6.29%
12 | COc1ccc(Cc2nnc(NC(=O)c3cc(OC)c(OC)c(OC)c3)s2)cc1OC | -13.7%
13 | COc1ccc(NC(=O)C2Cc3c(-c4cccc(NC(C)=O)c4)ccnc3O2)cc1OC (centres undefined) | 7.14%
14 | CC(C)c1ccc(NC(=O)COC(=O)c2ccc(CN3CCCC3=O)cc2)cc1 | -1.54%
15 | CCCCn1c(=S)[nH]c2cc(S(=O)(=O)N3CCCCC3)ccc21 | 15.1%
16 | CCn1cnc2scc(-c3ccc(C)c(C)c3)c2c1=O | 9.07%
17 | COCCNc1nc(N)c([N+](=O)[O-])c(N2CCCCCC2)n1 | 23.7%
18 | CSCCNCc1cn(-c2ccc(F)cc2F)nc1-c1ccccc1C | -14.2%
19 | c1ccc2c(c1)OCCOCCOCCO2 | 2.75%
20 | COc1cccc(CNc2nc(NCc3ccccc3OC)nc3ccsc23)c1 | 43.2% (active)
21 | Cc1cc(N=Nc2ccc3ccccc3c2)ccc1O | 44.4% (active)
22 | CN1OC[C@@H]2CN(C(=O)c3ccc(-c4ccccc4)cc3)[C@H](c3ccc(-c4cccc(F)c4)cc3)C[C@@H]21 | -1.35%

Row | Structure (SMILES) | inhibition
23 | COc1ccc(OC)c(/C(C)=N\NC(=O)c2cc3cc(Cl)ccc3n2C)c1 | 1.75%
24 | COc1ccccc1Cn1c(C)nnc1-c1cnn(C)c1N | 10.4%
25 | CCCCNC(=O)C1(O)c2ccccc2NC(=O)N1c1ccc(Cl)cc1 (centres undefined) | 19.1%
26 | CCCCn1ccnc1C(=O)c1cccc(S(=O)(=O)N2c3ccccc3CC2C)c1 (centres undefined) | 41.7% (active)
27 | CC1Cc2ccccc2N1S(=O)(=O)c1cccc(C(=O)NCC(c2ccco2)N2CCCC2)c1 (centres undefined) | 4.55%
28 | CC(=O)N(CN1C(=O)C2C3C=CC(C3)C2C1=O)c1cccc(Cl)c1 (centres undefined) | 16.7%
29 | CC(C)c1nnc(NC(=O)C2CC(=O)N(CCc3ccc(F)cc3)C2)s1 (centres undefined) | -6.45%
30 | CC(=O)c1ccc(N2CCN(C(=O)CCNC(=O)Cn3ccc4ccccc4c3=O)CC2)cc1 | -6.32%
31 | O=S(=O)(Cc1cc(Cl)nc(-c2cccnc2)n1)c1ccccc1 | -15.6%
32 | CC(C)C1CCN(C(=O)C2CCC(=O)N(C3CCCCCC3)C2)CC1 (centres undefined) | -2.6%
33 | COCCNC(=O)CCCN1C(=O)c2ccccc2Sc2ncccc21 | 4.78%
34 | CCCOc1ccc(-c2c(C(=O)N/N=C/c3ccco3)nnn2-c2nonc2N)cc1 | 3.6%
35 | CN=C1C=C/C(=N/N=c2\ccn(O)cc2C)C=C1C | 41.1% (active)
36 | CCc1ccc2c(c1)C1(NN=C(c3ccccc3)S1)C(=O)N2 (centres undefined) | 4.61%
37 | COc1ccc(C(=O)N(C)CC(O)c2ccccc2)cc1OC1CCN(C(C)=O)CC1 (centres undefined) | -1.73%
38 | COc1cc(OC)c(C(=O)NNC(=O)c2ccccc2-n2cccc2)cc1OC | -9.97%
39 | Cn1c(=O)c2c(ncn2CC(COCc2ccccc2Cl)OCc2ccccc2Cl)n(C)c1=O (centres undefined) | -6.9%
40 | Cc1nonc1C1CCCN1Cc1nc(-c2ccc(F)cc2F)oc1C (centres undefined) | 10%
41 | CCCCC1=CC2=CC(=O)C(C)(OC(=O)CC)C(=O)C2=CN1CCCOC(C)C (centres undefined) | 19.4%
42 | Cn1c(SCC(=O)OC2CCCCC2)nnc1-c1ccc(S(=O)(=O)N2CCCC2)cc1 | -4.66%
43 | O=C(Nc1ccc(Oc2ccccc2)cc1)c1ccco1 | 38.8% (active)
44 | CCn1c(=O)n(CC)c2cc(N3CCCC3)c(NC(=O)c3ccccc3Br)cc21 | -26.6%
